According to PubChem BioAssay AID1159580 (chemical genetic matrix, 2015):
In all, about 5,500 compounds went through this assay and about 2,000 (36%) were called active. Roughly 18% stayed inconclusive and do not appear here. Cut-off read from the data, not from the text of the source: active = normalized growth mostly below about 0.91 (no sharp cut-off); inconclusive = no clear call, values can overlap the other calls; inactive = mostly above about 0.92. Some of the results follow.

Experiment: chemical genetic growth profiling, strain panel (AID 1159580);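 note: tested at 20 µM; growth read once vehicle control cultures reached saturation at 30 °C; 1 = growth at the plate median or of vehicle wells; lower values mean less growth of the strain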
Conditions: growth OD

Measured: normalized growth

CN1CCCN=C1COC(=O)C(O)(c1ccccc1)C1CCCCC1 (configuration not stated)
inactive: S. cerevisiae deletion strains, locus YJR075W, strain HOC1, hits give low values 0.993 | S. cerevisiae deletion strains, locus YKL009W, strain mrt4, hits give low values 0.999 | S. cerevisiae deletion strains, locus YKL068W, hits give low values 0.989 | S. cerevisiae deletion strains, locus YKL085W, strain MDH1 (second series), hits give low values 1 | S. cerevisiae deletion strains, locus YKL085W, strain MDH1, hits give low values 1 | S. cerevisiae deletion strains, locus YKL160W, strain elf1, hits give low values 0.998 | S. cerevisiae deletion strains, locus YKL190W, strain CNB1, hits give low values 0.997 | S. cerevisiae deletion strains, locus YKR001C, strain vps1, hits give low values 0.975 | S. cerevisiae deletion strains, locus YKR026C, strain gcn3, hits give low values 0.997 | S. cerevisiae deletion strains, locus YKR091W, strain srl3, hits give low values 1 | S. cerevisiae deletion strains, locus YLL001W, strain dnm1, hits give low values 0.989 | S. cerevisiae deletion strains, locus YLL026W, hits give low values 0.991 | S. cerevisiae deletion strains, locus YLL041C, strain sdh2, hits give low values 0.998 | S. cerevisiae deletion strains, locus YLR027C, strain aat2, hits give low values 0.993 | S. cerevisiae deletion strains, locus YLR039C, strain RIC1, hits give low values 1.02 | S. cerevisiae deletion strains, locus YLR058C, strain SHM2, hits give low values 1.01 | S. cerevisiae deletion strains, locus YLR102C, strain apc9, hits give low values 0.993 | S. cerevisiae deletion strains, locus YLR113W, strain HOG1, hits give low values 1.01 | S. cerevisiae deletion strains, locus YLR221C, strain rsa3, hits give low values 0.992 | S. cerevisiae deletion strains, locus YLR258W, strain gsy2, hits give low values 1 | S. cerevisiae deletion strains, locus YLR262C, strain YPT6 (second series), hits give low values 0.988 | S. cerevisiae deletion strains, locus YLR262C, strain YPT6, hits give low values 1.02 | S. cerevisiae deletion strains, locus YLR268W, strain sec22, hits give low values 0.971 | S. cerevisiae deletion strains, locus YLR320W, strain mms22, hits give low values 1.01 | S. cerevisiae deletion strains, locus YLR330W, strain CHS5, hits give low values 1.01 | S. cerevisiae deletion strains, locus YLR342W, strain FKS1 (second series), hits give low values 1.02 | S. cerevisiae deletion strains, locus YLR342W, strain FKS1, hits give low values 1 | S. cerevisiae deletion strains, locus YLR357W, strain rsc2, hits give low values 0.976 | S. cerevisiae deletion strains, locus YLR370C, strain arc18, hits give low values 0.992 | S. cerevisiae deletion strains, locus YLR371W, strain rom2, hits give low values 0.993 | S. cerevisiae deletion strains, locus YLR384C, strain iki3, hits give low values 0.982 | S. cerevisiae deletion strains, locus YLR418C, strain cdc73, hits give low values 0.973 | S. cerevisiae deletion strains, locus YML016C, strain PPZ1, hits give low values 1.01 | S. cerevisiae deletion strains, locus YML032C, strain rad52, hits give low values 0.979 | S. cerevisiae deletion strains, locus YML120C, strain ndi1, hits give low values 1 | S. cerevisiae deletion strains, locus YML124C, strain tub3, hits give low values 0.992 | S. cerevisiae deletion strains, locus YMR058W, strain fet3, hits give low values 0.95 | S. cerevisiae deletion strains, locus YMR078C, strain ctf18, hits give low values 0.992 | S. cerevisiae deletion strains, locus YMR125W, strain sto1, hits give low values 0.992 | S. cerevisiae deletion strains, locus YMR129W, hits give low values 0.995 | S. cerevisiae deletion strains, locus YMR205C, strain PFK2, hits give low values 0.993 | S. cerevisiae deletion strains, locus YMR223W, strain ubp8, hits give low values 1 | S. cerevisiae deletion strains, locus YMR231W, strain pep5, hits give low values 0.99 | S. cerevisiae deletion strains, locus YMR263W, strain SAP30, hits give low values 1.01 | S. cerevisiae deletion strains, locus YMR307W, strain GAS1, hits give low values 1.03 | S. cerevisiae deletion strains, locus YNL067W, strain RPL9B, hits give low values 0.992 | S. cerevisiae deletion strains, locus YNL071W, strain lat1, hits give low values 0.994 | S. cerevisiae deletion strains, locus YNL128W, strain TEP1, hits give low values 1.01 | S. cerevisiae deletion strains, locus YNL153C, strain GIM3, hits give low values 1 | S. cerevisiae deletion strains, locus YNL183C, strain NPR1, hits give low values 0.947 | S. cerevisiae deletion strains, locus YNL209W, strain ssb2, hits give low values 0.99 | S. cerevisiae deletion strains, locus YNL233W, strain BNI4, hits give low values 0.998 | S. cerevisiae deletion strains, locus YNL248C, strain rpa49, hits give low values 0.993 | S. cerevisiae deletion strains, locus YNL250W, strain rad50, hits give low values 0.988 | S. cerevisiae deletion strains, locus YNL271C, strain bni1, hits give low values 0.987 | S. cerevisiae deletion strains, locus YNL298W, strain CLA4, hits give low values 0.994 | S. cerevisiae deletion strains, locus YNL307C, strain MCK1, hits give low values 0.981 | S. cerevisiae deletion strains, locus YNL322C, strain KRE1 (second series), hits give low values 1 | S. cerevisiae deletion strains, locus YNL322C, strain KRE1, hits give low values 1 | S. cerevisiae deletion strains, locus YNR049C, strain mso1, hits give low values 0.994 | S. cerevisiae deletion strains, locus YNR052C, strain pop2, hits give low values 0.999 | S. cerevisiae deletion strains, locus YOL006C, strain TOP1, hits give low values 1.04 | S. cerevisiae deletion strains, locus YOL012C, strain htz1 0.733 | S. cerevisiae deletion strains, locus YOL147C, strain pex11, hits give low values 0.99 | S. cerevisiae deletion strains, locus YOR001W, strain rrp6, hits give low values 1.01 | S. cerevisiae deletion strains, locus YOR061W, strain CKA2, hits give low values 1.01 | S. cerevisiae deletion strains, locus YOR069W, strain VPS5, hits give low values 1.01 | S. cerevisiae deletion strains, locus YOR070C, strain gyp1, hits give low values 1.01 | S. cerevisiae deletion strains, locus YOR080W, strain dia2, hits give low values 0.996 | S. cerevisiae deletion strains, locus YOR083W, strain WHI5, hits give low values 0.995 | S. cerevisiae deletion strains, locus YOR106W, strain vam3, hits give low values 1.01 | S. cerevisiae deletion strains, locus YOR136W, strain idh2, hits give low values 0.991 | S. cerevisiae deletion strains, locus YOR144C, strain elg1, hits give low values 0.991 | S. cerevisiae deletion strains, locus YOR184W, strain ser1, hits give low values 1 | S. cerevisiae deletion strains, locus YOR231W, strain MKK1, hits give low values 1 | S. cerevisiae deletion strains, locus YOR265W, strain rbl2, hits give low values 0.984 | S. cerevisiae deletion strains, locus YOR270C, strain vph1, hits give low values 1.02 | S. cerevisiae deletion strains, locus YOR290C, strain snf2, hits give low values 1.02 | S. cerevisiae deletion strains, locus YOR316C, strain cot1, hits give low values 1 | S. cerevisiae deletion strains, locus YPL051W, strain arl3, hits give low values 0.997 | S. cerevisiae deletion strains, locus YPL055C, strain LGE1, hits give low values 0.998 | S. cerevisiae deletion strains, locus YPL078C, strain atp4, hits give low values 0.998 | S. cerevisiae deletion strains, locus YPL106C, strain sse1, hits give low values 0.989 | S. cerevisiae deletion strains, locus YPL240C, strain hsp82, hits give low values 0.991 | S. cerevisiae deletion strains, locus YPL241C, strain CIN2, hits give low values 1.01 | S. cerevisiae deletion strains, locus YPL256C, strain CLN2, hits give low values 0.992 | S. cerevisiae deletion strains, locus YPR119W, strain clb2, hits give low values 0.993 | S. cerevisiae deletion strains, locus YPR141C, strain kar3, hits give low values 0.994 | S. cerevisiae deletion strains, locus YPR163C, strain tif3, hits give low values 0.991 | S. cerevisiae deletion strains, locus YPR167C, strain met16, hits give low values 0.987 | S. cerevisiae deletion strains, strain wtn01, hits give low values 0.966 | S. cerevisiae strains, strain wild type, hits give low values 1
